Pf Dd2 inh: inhibitors of Plasmodium falciparum Dd2 growth | P. falciparum Dd2 growth, SYBR Green, 72 h | Potency, µM (doses to about 28.9 µM), hits mostly inhibitors | 120,000 tested, 4.3% active | AID 1347417; active = well fitted inhibition curve with a large enough effect; also: nearly all actives have a fitted effect of over 65% in size
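Readout: SYBR Green fluorescence, 485 nm excitation, 535 nm emission, after ~16 h lysis at 37C. Before that, Dd2-infected red cells (2.5% hematocrit) grew 72 h with compound, 29 uM top final concentration.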
A number is an active result; n = inactive; [ ] = another dose, or the depositor's remark. This is one part of a sample in which hits are shown more often than they occur.

SMILES	Pf Dd2 inh
CN(Cc1ccccc1)C(=O)CCC1CCN(C(=O)CCN2CCCO2)CC1	n
CC1=C[C@@H](CNC(=O)CC2(CC(=O)O)CCCC2)[C@H](C(C)C)C[C@H]1Cc1nc2ccc(C)cc2[nH]1	n
O=C(c1cccnc1)N1CCCC(c2noc(COc3ccccc3)n2)C1 (configuration not stated)	n
Cc1ccc(NC(=O)C(=O)NCC(c2cccnc2)N2CCN(Cc3ccccc3)CC2)cc1Cl (configuration not stated)	3.5µM
CCO[C@H]1C[C@@H](O)C12CCN(C(=O)c1c(-c3ccccc3)ccnc1C)CC2	n
CCS(=O)(=O)c1c(Nc2cc(C)ccc2C)sc(C(=O)c2ccccc2)c1N	n
COCC(=O)N1CCC2(CC1)CC(N1CCN(c3ccccn3)CC1)CCO2 (configuration not stated)	n
CN1CC(=O)N(c2ccccc2F)Cc2c(NCCc3ccccc3)ncnc21	n
COc1ccc(C2c3c(oc4ccc(C)cc4c3=O)C(=O)N2CCCN2CCOCC2)cc1OC (configuration not stated)	n
COc1ccc(S(=O)(=O)N2CCC(CCOc3ccccc3F)C2)cc1 (configuration not stated)	n
COc1ccc(-c2noc([C@@H]3CCCN3C3CCCCC3)n2)cn1	n
CCCOCc1cc(CN2CCN(c3cccc(Cl)c3)CC2)c(O)c2ncccc12	3.2µM
CC1CCN(c2ccc(CNC(=O)CC3=C4CCCCC4N(C)C3=O)cc2)CC1 (configuration not stated)	10µM
Cn1cc(-c2cccc(Cl)c2)c2nc(CO)cn2c1=O	n
O=C([C@H]1C[C@H](Oc2cccnc2)CN1C(=O)Nc1cccc(F)c1)N1CCOCC1	n
CC(C)(O)CCc1cccc(C(=O)NCC(O)c2ccncc2)c1 (configuration not stated)	n
COc1ccc(C(=O)N2CCCOCCNC(=O)[C@@H]3CCCC[C@@H]32)c(OC)c1	n
Cn1c(CN2CCC3(CCNCC3)C2)nc2ccccc21	n
O=C1CC(c2nc(-c3ccc4nc[nH]c4c3)no2)CN1C1CC1 (configuration not stated)	n
CSCc1noc(CNC(=O)CN2CCN(c3ncccn3)CC2)n1	n
O=C(c1ccccc1Br)N1CC(n2cc(COc3ccc(F)cc3)nn2)C1	11µM
NS(=O)(=O)c1ccc(NC(=O)CN2C(=O)COc3ccc(Cl)cc32)cc1	0.71µM
CC(=O)NC1(C)CCN(Cc2cnc(-c3ccccc3OCc3ccccc3)s2)CC1	11µM
CCN(C(=O)CN1C(=O)NC(c2ccc(C)cc2)C2=C1COC2=O)c1cccc(C)c1 (configuration not stated)	n
CCNC(=O)C(C)(C)Oc1nn(Cc2cccc(Cl)c2)c2ccccc12	n
SMILES	Pf Dd2 inh
CC1=C[C@@H](CNS(=O)(=O)c2ccccc2)[C@H](C(C)C)C[C@H]1CC(=O)NCc1ccccn1	n
CCC(O)CNc1ccc(-c2nc(COC)no2)cn1 (configuration not stated)	n
Cc1ccc(Cl)cc1N(C)C(=O)c1cc2c(Cl)nc3ccccc3c2s1	n
c1cc(-c2cc3c(ccn3Cc3ccncc3)c(N3CCOCC3)n2)c2cc[nH]c2c1	n
CCOC(=O)c1ccc2ncc(C(=O)OCC)c(Nc3ccc(C)c(Br)c3)c2c1	n
CN1CC(=O)N(C2CCC2)Cc2c(NCc3cccs3)ncnc21	n
CCNC(=O)N[C@H]1[C@H](O)[C@@H](Oc2ccccc2)[C@@H]2OC[C@H]1O2	n
COc1ccccc1-c1[nH]ncc1CN1CCC2(CC1)CC(O)CCO2 (configuration not stated)	n
Cc1nn(C(=O)c2ccccc2)c(C)c1Sc1ccc(Cl)cc1	11.2µM
O=C([C@H]1C[C@H](Oc2ccccc2)CN1C(=O)CCCc1ccccc1)N1CCOCC1	n
CCN(CC)C[C@H]1O[C@H](Cc2cc(-c3ccc(F)cc3)on2)CC[C@@H]1O	7.1µM
Cc1c(C)n(Cc2ccccc2)c2ccc(C(=O)NCc3ccco3)cc12	7.1µM
O=C(N[C@@H]1COCC[C@@H]1Oc1ccc(F)cc1)c1cnc(C2CC2)nc1	n
Cc1noc(-c2nc(-c3cccc(F)c3)no2)n1	n
Cc1ccccc1NC(=O)c1ccc(F)c(S(=O)(=O)N2CCN(c3ccccc3F)CC2)c1	n
Cc1ccc(CN2C[C@@H](CO)[C@H](NC(=O)c3ccccc3)C2)nc1	n
O[C@H]1CC[C@@H](Cc2cc(-c3ccccc3)on2)O[C@@H]1CNC1CCCCC1	4.5µM
COc1ccc(NC(=O)N2CC(Oc3ccc(-c4nc(-c5ccccc5)no4)cc3)C2)cc1	n[5.79 µM]
COc1ccccc1-c1cc(NCCc2ccccn2)c2onc(C)c2n1	n
O=C(NCc1ccccn1)C1CCN(C(=O)C2(c3ccc(F)cc3)CC2)CC1	n
COc1ccc(Nc2nc3c(S(=O)(=O)c4ccccc4)nnn3c3ccc(Cl)cc23)cc1OC	n
COc1ccc(CC(=O)Nc2nc3c(s2)CC(C(C)(C)C)CC3)cc1 (configuration not stated)	n
COc1cccc(NC(=O)N2CCCC3(C2)Nc2cccnc2NC3=NC2CCCC2)c1 (configuration not stated)	n[5.79 µM]
CCc1nc2c(c(-c3ccc(O)cc3)n1)CN(Cc1ccnn1C)CC2	n
COc1cccc(CNC(=O)[C@@H]2C[C@@H](O)CN2C2CCN(C(=O)c3ccc(C)c(F)c3)CC2)c1	n
SMILES	Pf Dd2 inh
O=C(N[C@H]1CCOC[C@H]1C1CCOCC1)c1cncs1	n
COCCN1C(=O)c2ccccc2C(C(=O)Nc2ccc3c(c2)OCO3)C12CCCC2 (configuration not stated)	12.6µM
Fc1ccc(OC2CN(CC3CC3)C2)cc1F	n
COc1ccccc1CCC(=O)N1CC(c2nnc(-c3ccncc3)o2)C2(CCOCC2)C1 (configuration not stated)	n
O=C(c1cc2ccc3cccnc3c2[nH]1)N1CCN(c2cccc(C(F)(F)F)c2)CC1	n
CS(=O)(=O)c1ccc(O[C@H]2COCCN(Cc3cccnc3)C2)cc1	n
O=C(COc1ccccc1)Nc1sc2c(c1C(=O)Nc1ccccc1Cl)CCCCC2	n
CCCCc1nn(CC(=O)N2CCCC2c2c(C)noc2C)c(=O)n1CC (configuration not stated)	n
CCc1ccc(-n2c(=O)c3cccnc3n2CC(=O)NCc2ccc(F)cc2)cc1	n
CC(CO)NS(=O)(=O)c1cccc(C(=O)NCCc2ncnn2C)c1 (configuration not stated)	n
Cc1ccc2[nH]c(=O)c3cc(C(=O)NCCCN4CCC(C)CC4)sc3c2c1	8.9µM
Cc1cn2nc(-c3nc(C4CCCN(C(=O)c5sccc5C)C4)no3)cc2c(=O)[nH]1 (configuration not stated)	4.5µM
Cc1cccc(Cn2cc(S(=O)(=O)c3ccccc3)c(=O)c3cc(F)c(N4CCOCC4)cc32)c1	8.91µM
CCc1ccc(CN2CC(C(=O)NCc3ccncc3)C3(CCOCC3)C2)cc1 (configuration not stated)	n
CNC(=O)[C@@H]1C[C@H](Oc2cccnc2)CN1C(=O)Cc1cccc(OC)c1	n
CCn1cc(CN2CCCN(S(=O)(=O)c3ccccc3)CCC(=O)NCC2)c(C)n1	n
